Results from PubChem BioAssay (Tox21).
“And” between values parts separate entries of the source, which are not always exact repeats. Equal entries are not always repeated. Results filed as inconclusive are left out. Where a call stands in place of a potency, no number is given. Where a structure was tested more than once in an assay, its records may differ in their call. The source made the active and inactive calls. Calls follow the shape of the dose curve; as a rule, active = well fitted curve in the direction sought with a large enough effect in the repeat runs; inconclusive = weak or mixed curves; inactive = no such curve, though single readings can be large; an effect the other way counts as inactive or inconclusive.

Columns and labels:
[1] = target: Cytochrome P450 2C19 (Homo sapiens) (UniProt P33261); experiment: Cytochrome P450 Family 2 Subfamily C Member 19 (CYP2C19) small molecule antagonists: luciferase reporter qHTS assay (AID 1671197); also: nearly all actives have a fitted effect of over 65% in size; also: potency is read from the fitted curve at half-maximal effect
Cytochrome P450 2C19 (Homo sapiens), sequence (P33261 whole entry, looked up): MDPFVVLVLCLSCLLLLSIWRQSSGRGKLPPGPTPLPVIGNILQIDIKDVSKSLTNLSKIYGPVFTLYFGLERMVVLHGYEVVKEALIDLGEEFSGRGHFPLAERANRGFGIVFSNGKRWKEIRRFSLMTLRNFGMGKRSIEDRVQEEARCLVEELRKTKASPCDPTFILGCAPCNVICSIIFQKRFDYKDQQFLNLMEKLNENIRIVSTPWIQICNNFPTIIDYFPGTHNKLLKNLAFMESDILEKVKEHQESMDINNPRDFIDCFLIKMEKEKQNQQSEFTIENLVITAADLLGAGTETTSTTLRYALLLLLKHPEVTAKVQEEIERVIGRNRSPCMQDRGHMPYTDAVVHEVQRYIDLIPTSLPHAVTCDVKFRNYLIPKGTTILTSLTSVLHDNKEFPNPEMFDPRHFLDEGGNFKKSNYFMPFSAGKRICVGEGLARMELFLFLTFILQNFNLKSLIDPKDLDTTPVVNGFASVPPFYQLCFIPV
Procedure, shortened: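 P450-Glo CYP2C19 system: enzyme-substrate mix with compound 10 min at room temperature, then NADPH regeneration solution, 1 h at 37C. Proluciferin-to-luciferin conversion detected by luminescence after 20 min with detection reagent; ketoconazole as positive control.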

[2] = target: Cytochrome P450 2C9 (Homo sapiens) (UniProt P11712); experiment: Cytochrome P450 Family 2 Subfamily C Member 9 (CYP2C9) small molecule antagonists: luciferase reporter qHTS assay (AID 1671198); also: nearly all actives have a fitted effect of over 50% in size; also: potency is read from the fitted curve at half-maximal effect
Cytochrome P450 2C9 (Homo sapiens), sequence (P11712 whole entry, looked up): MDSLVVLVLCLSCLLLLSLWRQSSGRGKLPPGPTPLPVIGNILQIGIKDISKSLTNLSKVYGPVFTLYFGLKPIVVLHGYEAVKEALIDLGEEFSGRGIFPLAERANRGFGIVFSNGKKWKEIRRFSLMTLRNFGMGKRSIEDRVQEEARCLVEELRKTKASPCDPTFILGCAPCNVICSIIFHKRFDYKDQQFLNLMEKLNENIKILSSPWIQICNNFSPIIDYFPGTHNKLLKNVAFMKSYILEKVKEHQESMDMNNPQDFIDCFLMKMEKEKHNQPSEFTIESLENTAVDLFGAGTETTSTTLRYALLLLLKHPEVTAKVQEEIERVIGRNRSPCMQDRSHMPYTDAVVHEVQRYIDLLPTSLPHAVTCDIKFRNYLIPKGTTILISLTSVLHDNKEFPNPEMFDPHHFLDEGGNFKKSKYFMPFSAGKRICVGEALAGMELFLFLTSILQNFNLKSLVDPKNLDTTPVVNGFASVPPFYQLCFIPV
Procedure, shortened: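 Enzyme-substrate mix preincubated with compound 10 min at room temperature; reaction started with NADPH regeneration solution, 1 h 37C. Luminescent luciferin product read after 20 min detection reagent.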

[3] = target: Cytochrome P450 1A2 (Homo sapiens) (UniProt P05177); experiment: Cytochrome P450 Family 1 Subfamily A Member 2 (CYP1A2) small molecule antagonists: luciferase reporter qHTS assay (AID 1671199); also: nearly all actives have a fitted effect of over 50% in size; also: potency is read from the fitted curve at half-maximal effect
Cytochrome P450 1A2 (Homo sapiens), sequence (P05177 whole entry, looked up): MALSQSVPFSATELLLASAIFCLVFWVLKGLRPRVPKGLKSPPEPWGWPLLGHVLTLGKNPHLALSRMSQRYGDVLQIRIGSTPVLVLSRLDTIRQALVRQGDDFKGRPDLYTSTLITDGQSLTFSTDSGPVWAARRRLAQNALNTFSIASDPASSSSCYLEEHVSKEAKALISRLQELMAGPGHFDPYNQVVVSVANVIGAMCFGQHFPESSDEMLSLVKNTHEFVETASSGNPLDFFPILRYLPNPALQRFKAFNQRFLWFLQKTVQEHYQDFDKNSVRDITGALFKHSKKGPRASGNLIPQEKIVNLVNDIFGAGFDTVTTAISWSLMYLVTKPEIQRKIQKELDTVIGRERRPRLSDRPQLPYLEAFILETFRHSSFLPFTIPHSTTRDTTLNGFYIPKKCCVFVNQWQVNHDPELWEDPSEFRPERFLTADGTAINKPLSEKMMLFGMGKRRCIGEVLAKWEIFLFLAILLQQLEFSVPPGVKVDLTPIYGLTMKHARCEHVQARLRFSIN
Procedure, shortened: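 Compounds were incubated with CYP1A2 and a luminogenic proluciferin substrate for 10 min at room temperature before the reaction was started with NADPH regeneration solution. After 1 h, detection reagent was added and light output, proportional to CYP activity, was recorded.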

[4] = target: Cytochrome P450 3A4 (Homo sapiens) (UniProt P08684); experiment: Cytochrome P450 Family 3 Subfamily A Member 4 (CYP3A4) small molecule antagonists: luciferase reporter qHTS assay (AID 1671201); also: nearly all actives have a fitted effect of over 50% in size; also: potency is read from the fitted curve at half-maximal effect
Cytochrome P450 3A4 (Homo sapiens), sequence (P08684 whole entry, looked up): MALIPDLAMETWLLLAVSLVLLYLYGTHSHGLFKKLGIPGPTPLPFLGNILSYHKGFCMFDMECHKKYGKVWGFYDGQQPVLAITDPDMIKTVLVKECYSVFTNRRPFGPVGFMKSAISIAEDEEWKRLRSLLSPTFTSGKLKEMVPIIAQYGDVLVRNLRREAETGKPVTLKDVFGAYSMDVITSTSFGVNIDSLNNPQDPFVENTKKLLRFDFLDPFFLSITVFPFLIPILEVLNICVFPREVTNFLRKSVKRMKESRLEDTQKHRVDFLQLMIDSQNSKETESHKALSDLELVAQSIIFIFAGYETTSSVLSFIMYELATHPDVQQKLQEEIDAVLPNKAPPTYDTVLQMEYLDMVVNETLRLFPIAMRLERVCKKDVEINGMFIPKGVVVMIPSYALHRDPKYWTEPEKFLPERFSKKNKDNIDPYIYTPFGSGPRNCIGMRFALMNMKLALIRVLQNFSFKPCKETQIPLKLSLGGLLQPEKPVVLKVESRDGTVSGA
Procedure, shortened: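 Setup: enzyme-substrate mix, compound pin transfer, 10 min RT. Reaction: NADPH regeneration solution, 1 h RT. Readout: detection reagent stops turnover, luminescence measured after 20 min, expressed in relative luminescence units.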

[5] = target: Voltage-gated inwardly rectifying potassium channel KCNH2 (Homo sapiens) (UniProt Q12809); experiment: Human Ether-a-go-go-Related Gene (hERG) channel small molecule antagonists: fluorescence cell-based qHTS assay (AID 1671200);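 also: hERG-expressing U2OS cells given a thallium stimulus after FluxOR II dye loading; series mostly up to about 77 µM; nearly all actives have a fitted effect of over 50% in size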
Voltage-gated inwardly rectifying potassium channel KCNH2 (Homo sapiens), sequence (Q12809 whole entry, looked up): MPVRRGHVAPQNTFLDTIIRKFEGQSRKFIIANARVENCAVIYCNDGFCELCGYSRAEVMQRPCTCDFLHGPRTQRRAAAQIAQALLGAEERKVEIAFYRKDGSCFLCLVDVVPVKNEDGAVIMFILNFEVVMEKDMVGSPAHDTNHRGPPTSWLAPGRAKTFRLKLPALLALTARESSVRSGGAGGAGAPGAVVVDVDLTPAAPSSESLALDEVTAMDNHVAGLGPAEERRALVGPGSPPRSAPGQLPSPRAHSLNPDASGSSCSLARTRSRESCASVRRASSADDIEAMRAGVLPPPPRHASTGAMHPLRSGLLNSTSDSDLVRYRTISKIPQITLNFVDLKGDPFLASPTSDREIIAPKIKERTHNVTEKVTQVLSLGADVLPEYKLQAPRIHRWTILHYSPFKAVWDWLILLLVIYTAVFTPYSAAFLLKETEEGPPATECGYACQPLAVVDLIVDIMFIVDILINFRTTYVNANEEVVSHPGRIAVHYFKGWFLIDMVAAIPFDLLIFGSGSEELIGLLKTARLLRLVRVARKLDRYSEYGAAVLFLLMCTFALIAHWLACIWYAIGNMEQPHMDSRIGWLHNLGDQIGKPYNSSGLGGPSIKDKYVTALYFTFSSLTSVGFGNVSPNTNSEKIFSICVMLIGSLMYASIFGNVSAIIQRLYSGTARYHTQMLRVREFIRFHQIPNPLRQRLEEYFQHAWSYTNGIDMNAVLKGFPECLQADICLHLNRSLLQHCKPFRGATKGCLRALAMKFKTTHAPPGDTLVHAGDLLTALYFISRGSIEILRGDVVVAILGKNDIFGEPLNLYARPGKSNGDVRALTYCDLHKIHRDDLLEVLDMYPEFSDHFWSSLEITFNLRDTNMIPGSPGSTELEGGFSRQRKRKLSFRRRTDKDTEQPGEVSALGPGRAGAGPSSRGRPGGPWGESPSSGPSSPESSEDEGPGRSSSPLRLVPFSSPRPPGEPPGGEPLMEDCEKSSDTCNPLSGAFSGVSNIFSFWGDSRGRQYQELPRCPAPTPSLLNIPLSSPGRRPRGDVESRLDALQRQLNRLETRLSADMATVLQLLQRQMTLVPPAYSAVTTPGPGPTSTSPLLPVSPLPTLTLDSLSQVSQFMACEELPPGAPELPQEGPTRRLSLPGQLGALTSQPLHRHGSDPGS
Procedure, shortened: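 Measured: Tl+ flux via fluorescence (480/540 nm) in hERG-expressing U2OS cells after 1 h dye loading at room temperature.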

SMILES: CC(C)(C)OOC(=O)c1ccccc1
- Potency [1]: inactive
- Potency [2]: inactive
- Potency [3]: inactive
- Potency [4]: inactive

SMILES: CC(Oc1ccc(Cl)cc1Cl)C(=O)O (stereo not given)
- Potency [1]: 35.7 µM (active)
- Potency [2]: 35.7 µM (active) and 71 µM (active)
- Potency [3]: inactive
- Potency [4]: inactive

SMILES: O=C1CCCN1
- Potency [1]: 8.05 µM (active) and inactive
- Potency [2]: inactive
- Potency [3]: inactive
- Potency [4]: 7.17 µM (active) and inactive

SMILES: O=c1[nH]c(=O)[nH]c(=O)[nH]1
- Potency [1]: inactive
- Potency [2]: inactive
- Potency [3]: inactive
- Potency [4]: inactive

SMILES: CCC[N+](=O)[O-]
- Potency [2]: inactive
- Potency [3]: inactive
- Potency [5]: inactive
- Potency [4]: inactive

SMILES: Cc1[nH]c(=O)n(C(C)(C)C)c(=O)c1Cl
- Potency [1]: 71.7 µM (active) and 31.7 µM (active)
- Potency [2]: inactive
- Potency [5]: inactive
- Potency [4]: inactive

SMILES: CCC(C)(CC)c1cc(NC(=O)c2c(OC)cccc2OC)on1
- Potency [1]: 40 µM (active) and 68.3 µM (active)
- Potency [2]: 35.7 µM (active) and 34.2 µM (active)
- Potency [5]: inactive
- Potency [4]: 799 nM (active) and 1.93 µM (active)

SMILES: CC(C)(Cl)Cl
- Potency [2]: inactive
- Potency [3]: inactive and 44.8 µM (active)
- Potency [5]: inactive
- Potency [4]: inactive

SMILES: CCC[CH2][Sn]([Cl])([Cl])[Cl]
- Potency [2]: inactive
- Potency [3]: inactive
- Potency [5]: inactive
- Potency [4]: inactive

SMILES: CCCCN(CCCC)SN(C)C(=O)Oc1cccc2c1OC(C)(C)C2
- Potency [1]: 36.2 µM (active) and 71 µM (active)
- Potency [2]: 40.6 µM (active) and 31.7 µM (active)
- Potency [3]: 36.2 µM (active) and 39.9 µM (active)
- Potency [4]: 14.4 µM (active) and 12.6 µM (active)

SMILES: O=NN1CCCCCCC1
- Potency [2]: inactive
- Potency [3]: inactive
- Potency [5]: inactive
- Potency [4]: inactive

SMILES: CNC(=O)Oc1ccccc1OC(C)C
- Potency [1]: inactive
- Potency [2]: inactive
- Potency [3]: 35.6 µM (active)
- Potency [4]: inactive

SMILES: C=CC(N)=O
- Potency [2]: inactive
- Potency [3]: 35.7 µM (active) and inactive

SMILES: C=CCO
- Potency [1]: inactive
- Potency [2]: inactive
- Potency [3]: inactive
- Potency [4]: inactive

SMILES: CCc1cccc(C)c1N(C(=O)CCl)C(C)COC (stereo not given)
- Potency [1]: 6.69 µM (active) and 6.33 µM (active)
- Potency [2]: 29.9 µM (active) and 28.3 µM (active)
- Potency [3]: 66.9 µM (active) and inactive
- Potency [4]: inactive

SMILES: CN=C=S
- Potency [2]: inactive
- Potency [3]: 40.3 µM (active)
- Potency [5]: inactive
- Potency [4]: inactive

SMILES: CC(Br)C(=O)O (stereo not given)
- Potency [2]: 36 µM (active)
- Potency [3]: inactive
- Potency [5]: inactive
- Potency [4]: inactive

SMILES: CC(=O)C=C(C)C
- Potency [2]: inactive
- Potency [3]: inactive
- Potency [4]: inactive

SMILES: NCCc1ccc(O)cc1
- Potency [3]: 39.6 µM (active) and inactive
- Potency [5]: inactive

SMILES: C1CN2CCN1CC2
- Potency [2]: inactive
- Potency [3]: inactive
- Potency [4]: inactive

SMILES: Cc1cccc([N+](=O)[O-])c1
- Potency [2]: inactive
- Potency [3]: inactive
- Potency [5]: inactive
- Potency [4]: inactive

SMILES: CCCC1COC(Cn2cncn2)(c2ccc(Cl)cc2Cl)O1 (stereo not given)
- Potency [2]: 2.04 µM (active) and 2.24 µM (active)
- Potency [3]: 20.4 µM (active) and 31.7 µM (active)
- Potency [4]: 51.2 nM (active) and 56.4 nM (active)

SMILES: CC(C)=C[C@@H]1[C@@H](C(=O)OCc2coc(Cc3ccccc3)c2)C1(C)C
- Potency [2]: 1.42 µM (active) and 5.49 µM (active)
- Potency [3]: 27.5 µM (active)
- Potency [5]: inactive
- Potency [4]: inactive

SMILES: C#CCN(C)[C@H](C)Cc1ccccc1
- Potency [2]: inactive
- Potency [3]: 17.8 µM (active) and inactive
- Potency [4]: inactive

SMILES: NCC(O)c1ccc(O)cc1 (stereo not given)
- Potency [2]: inactive
- Potency [3]: inactive
- Potency [5]: inactive
- Potency [4]: inactive

SMILES: ClCc1cccnc1
- Potency [2]: inactive
- Potency [3]: 62.2 µM (active) and inactive
- Potency [5]: inactive
- Potency [4]: inactive

SMILES: CC(C#N)CCC#N (stereo not given)
- Potency [2]: inactive
- Potency [3]: inactive
- Potency [5]: inactive
- Potency [4]: inactive

SMILES: CCOC(=O)c1ccccc1C(=O)OCC
- Potency [3]: 3.22 µM (active) and 3.17 µM (active)
- Potency [5]: inactive
- Potency [4]: inactive

SMILES: CN(C)CCO
- Potency [2]: inactive
- Potency [3]: inactive
- Potency [5]: inactive
- Potency [4]: inactive

SMILES: CC1C=[C-]C=C1.[C-]#[O+].[C-]#[O+].[C-]#[O+].[Mn]
- Potency [2]: inactive
- Potency [5]: inactive
- Potency [4]: inactive

SMILES: Oc1ccccc1Cl
- Potency [2]: inactive
- Potency [4]: inactive

SMILES: CON(C)C(=O)Nc1ccc(Cl)c(Cl)c1
- Potency [2]: 40.1 µM (active) and 39.9 µM (active)
- Potency [3]: 1.42 µM (active) and 3.17 µM (active)
- Potency [5]: inactive
- Potency [4]: inactive

SMILES: c1cc2c3c(cccc3c1)CC2
- Potency [2]: inactive
- Potency [4]: inactive

SMILES: O=c1ccc(=O)[nH][nH]1
- Potency [2]: inactive
- Potency [3]: inactive
- Potency [4]: inactive

SMILES: CCC12COCN1COC2
- Potency [2]: inactive
- Potency [3]: inactive
- Potency [4]: 40 µM (active) and inactive

SMILES: c1ccc(OP(Oc2ccccc2)Oc2ccccc2)cc1
- Potency [2]: inactive
- Potency [3]: inactive
- Potency [5]: inactive
- Potency [4]: inactive

SMILES: CCCCCCCCCl
- Potency [2]: inactive
- Potency [3]: inactive
- Potency [4]: inactive

SMILES: Nc1ccc(Cc2ccc(N)cc2)cc1
- Potency [2]: 31.2 µM (active) and inactive
- Potency [3]: 39.3 µM (active) and 35.6 µM (active)
- Potency [5]: inactive
- Potency [4]: 6.99 µM (active) and 3.99 µM (active)

SMILES: Clc1ccccc1Cl
- Potency [2]: inactive
- Potency [3]: inactive
- Potency [4]: inactive

SMILES: Cc1cc(Cl)ccc1O
- Potency [3]: 30.8 µM (active) and 31.7 µM (active)
- Potency [4]: inactive

SMILES: C#CC(C)(C)NC(=O)c1cc(Cl)cc(Cl)c1
- Potency [2]: 71.7 µM (active) and inactive
- Potency [3]: 5.07 µM (active) and 15.9 µM (active)
- Potency [5]: inactive
- Potency [4]: 20.2 µM (active) and 35.6 µM (active)

SMILES: CCCCN(CC)C(=O)SCCC
- Potency [2]: inactive
- Potency [3]: inactive
- Potency [5]: inactive
- Potency [4]: inactive

SMILES: CC(C)(C)OOC(C)(C)C
- Potency [2]: inactive
- Potency [3]: inactive
- Potency [4]: inactive

SMILES: ClCCBr
- Potency [2]: inactive
- Potency [3]: inactive
- Potency [5]: inactive
- Potency [4]: inactive

SMILES: c1ccc2c(c1)oc1ccccc12
- Potency [2]: 36.1 µM (active) and inactive
- Potency [3]: inactive and 10 µM (active)
- Potency [4]: inactive

SMILES: CC(NC(C)(C)C)C(=O)c1cccc(Cl)c1 (stereo not given)
- Potency [2]: inactive
- Potency [3]: inactive
- Potency [4]: inactive

SMILES: CC1OC(C)OC(C)O1 (stereo not given)
- Potency [2]: inactive
- Potency [4]: inactive

SMILES: CC(C)N1C(=O)c2ccccc2NS1(=O)=O
- Potency [2]: 20 µM (active) and 17.8 µM (active)
- Potency [3]: inactive
- Potency [4]: inactive

SMILES: CCCCCCCCCCCC#N
- Potency [2]: inactive
- Potency [3]: inactive
- Potency [5]: inactive
- Potency [4]: inactive

SMILES: COC(=O)c1ccccc1N
- Potency [3]: 34.4 µM (active) and 39.9 µM (active)
- Potency [5]: inactive
- Potency [4]: inactive

SMILES: O=S(=O)(c1ccc(Cl)cc1)c1cc(Cl)c(Cl)cc1Cl
- Potency [2]: 28.3 µM (active)
- Potency [5]: inactive
- Potency [4]: inactive

SMILES: C1CC2OC2CC1C1CO1 (stereo not given)
- Potency [2]: inactive
- Potency [3]: inactive
- Potency [5]: inactive
- Potency [4]: inactive
